Our source for the activity change, negative = inhibition values is PubChem BioAssay AID652062 (Broad Institute, 2013).

In all, about 1,400 compounds went through this assay and about 1,100 (79%) were called active.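 How the source made its calls: active means fitted half-maximal concentration of a falling signal no higher than twice the top valid dose in every test run; inconclusive means runs disagree, or flat partial inhibition, or poor fit; inactive means every run inactive: flat, wrong direction, or potency beyond limit.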 So high a share suggests a set chosen from earlier hits. Only a sample is shown. Results with a measured potency or affinity are listed apart.

The nature of the assay: inhibitors of clade B AD8 Env fusion, dose response, cell-based, cherry-pick (AID 652062). Particulars: HeLa-AD8 Env / CEM-CCR5 cell fusion, luciferase; at 35 µM (top of the series) unless noted.
For the molecule `CCNc1ncnc2c1cnn2C1CCCO1` (stereo not drawn), the activity change, negative = inhibition is -11.7%.

With `C[C@@H]1CN([C@@H](C)CO)C(=O)Cc2cc(NC(=O)NC3CCCCC3)ccc2O[C@@H]1CN(C)S(=O)(=O)c1ccc(Cl)cc1`, the activity change, negative = inhibition is -18.9%.

`COc1cccc(CNC(=O)C[C@@H]2C=C[C@H](NC(=O)C3CCC3)[C@H](CO)O2)c1`: the activity change, negative = inhibition was 64%.

For `CCS(=O)(=O)N[C@H]1CC[C@@H](CC(=O)NCc2ccc(Cl)cc2)O[C@@H]1CO`, the activity change, negative = inhibition stood at 46.4%.

With `O=C(Nc1cccc(F)c1)N[C@H]1CC[C@@H](CCNS(=O)(=O)c2cccc(Cl)c2)O[C@H]1CO`, the activity change, negative = inhibition amounted to 15.8%.

In the case of `CNC[C@@H]1Oc2c(N)cccc2C(=O)N([C@@H](C)CO)C[C@@H]1C`, the activity change, negative = inhibition was -6.55%.

On to `C[C@@H]1CN([C@H](C)CO)C(=O)c2cccc(NC(=O)c3cnccn3)c2O[C@H]1CN(C)Cc1ccccc1`, for which the activity change, negative = inhibition came to 8.76%.

`C[C@H](CO)N1C[C@H](C)[C@H](CN(C)C(=O)Nc2ccccc2)Oc2c(NS(=O)(=O)c3ccc(F)cc3)cccc2C1=O`: the activity change, negative = inhibition is 63.4% [at 8 µM].

Regarding `C[C@@H]1CN([C@H](C)CO)C(=O)c2cccc(NS(=O)(=O)c3ccc(Cl)cc3)c2O[C@H]1CN(C)CC1CCCCC1`, the activity change, negative = inhibition is 87% [at 8 µM].

For `C[C@H]1CN([C@@H](C)CO)C(=O)c2cccc(NC(=O)C3CCCCC3)c2O[C@H]1CN(C)S(C)(=O)=O`, the activity change, negative = inhibition was 43.4%.

On to `COc1ccccc1N/C(N)=N/c1nc(CSc2ccc(C)cc2)cc(=O)[nH]1`, for which the activity change, negative = inhibition is -51.5%.

Consider `CCOC(=O)C1=C(C)N=C2c3ccccc3C(=O)C2C1c1ccc(Cl)cc1` (stereo not drawn), for which the activity change, negative = inhibition was -84.7%.

In the case of `CCOC(=O)c1ccc(NC2c3ncccc3C(=O)N2Cc2ccc(F)cc2)cc1` (stereo not drawn), the activity change, negative = inhibition is -27%.

With `CC(CCc1ccco1)NC(=O)CCc1nnc2ccc(NCc3ccccc3Cl)nn12` (stereo not drawn), the activity change, negative = inhibition came to 87.2%.

As to `COc1cccc(S(=O)(=O)N[C@H]2CC[C@@H](CCN)O[C@@H]2CO)c1`, the activity change, negative = inhibition was 11.2%.

For `COc1cccc(S(=O)(=O)N[C@@H]2CC[C@H](CCN)O[C@H]2CO)c1`, the activity change, negative = inhibition amounted to 3.96%.

`O=C(Nc1cc2c3c(c1)CC(=O)N3CCC2)c1ccc(Cl)cc1`: the activity change, negative = inhibition amounted to 197% [at 16 µM].

As to `CCCNC(=O)C[C@@H]1C[C@H]2c3cc(NC(=O)c4cccnc4)ccc3O[C@H]2[C@H](CO)O1`, the activity change, negative = inhibition turned out to be 6.61%.

With `COc1ccccc1CNC(=O)C[C@H]1C[C@@H]2c3cc(NC(=O)c4cccnc4)ccc3O[C@@H]2[C@@H](CO)O1`, the activity change, negative = inhibition amounted to 64.7%.

For the molecule `CC1CCN(C(=O)c2ncn3c2C(=O)NC[C@@H]3C)CC1`, the activity change, negative = inhibition worked out at 15.1%.

For the molecule `CCN(CC)C(=O)c1ncn2c1C(=O)NC[C@@H]2C`, the activity change, negative = inhibition was -31.4%.

As to `CC(C)C#Cc1ccc2c(c1)O[C@@H](CN(C)C(=O)C1CCCCC1)[C@H](C)CN([C@H](C)CO)S2(=O)=O`, the activity change, negative = inhibition amounted to 41.8% [at 16 µM].

With `C[C@@H]1CN([C@H](C)CO)S(=O)(=O)c2ccc(C#Cc3cccc(F)c3)cc2O[C@@H]1CN(C)C(=O)CN1CCOCC1`, the activity change, negative = inhibition was 80.2%.

As to `C[C@@H]1CN([C@@H](C)CO)S(=O)(=O)c2ccc(-c3ccc(F)cc3)cc2O[C@H]1CN(C)C(=O)C1CCCCC1`, the activity change, negative = inhibition is -27.8%.

As to `CCC(=O)N(C)C[C@H]1Oc2cc(/C=C/c3ccccc3)ccc2S(=O)(=O)N([C@@H](C)CO)C[C@H]1C`, the activity change, negative = inhibition is -29.3%.

For `Cc1ccc(-c2ccc3c(c2)O[C@@H](CN(C)C(=O)C2CCCCC2)[C@H](C)CN([C@H](C)CO)S3(=O)=O)cc1`, the activity change, negative = inhibition was found to be 53.1% [at 16 µM].

Take `CCCC#Cc1ccc2c(c1)O[C@@H](CN(C)C(=O)C1CCCCC1)[C@H](C)CN([C@H](C)CO)S2(=O)=O`: the activity change, negative = inhibition is 90.1% [at 16 µM].

Regarding `Cc1ccc(C(=O)NCc2ccccn2)cc1S(=O)(=O)N1CCCCC1`, the activity change, negative = inhibition was 24.4%.

As to `Cc1ccc(S(=O)(=O)N(C)C[C@H]2Oc3ccc(NC(=O)Nc4cccc5ccccc45)cc3C(=O)N([C@H](C)CO)C[C@@H]2C)cc1`, the activity change, negative = inhibition is 64%.

With `CO[C@H]1CN(C)C(=O)c2cc(NS(=O)(=O)c3ccc(Cl)cc3)ccc2OC[C@@H](C)N(C)C[C@@H]1C`, the activity change, negative = inhibition worked out at 45%.

Turning to `CCC(=O)Nc1ccc2c(c1)C(=O)N(C)C[C@@H](OC)[C@H](C)CN(C(=O)CC)[C@@H](C)CO2`, the activity change, negative = inhibition worked out at 44.7%.

`CCCC(=O)Nc1ccc2c(c1)OC[C@H](C)N(Cc1ccncc1)C[C@H](C)[C@H](OC)CN(C)C2=O`: the activity change, negative = inhibition was -9.34%.

As for `CO[C@@H]1CN(C)C(=O)c2ccc(NS(C)(=O)=O)cc2OC[C@@H](C)N(C(=O)C2CCCCC2)C[C@H]1C`, the activity change, negative = inhibition stood at 26.2%.

Regarding `CCCC(=O)Nc1ccc2c(c1)OC[C@@H](C)N(C(=O)CN(C)C)C[C@H](C)[C@@H](OC)CN(C)C2=O`, the activity change, negative = inhibition was -23.4%.

As to `CCS(=O)(=O)Nc1ccc2c(c1)C(=O)N(C)C[C@H](OC)[C@@H](C)CN(C(=O)C1CCC1)[C@H](C)CO2`, the activity change, negative = inhibition amounted to 25.1%.

In the case of `CO[C@H]1CN(C)C(=O)c2ccc(NC(=O)C3CC3)cc2OC[C@@H](C)N(C(C)=O)C[C@@H]1C`, the activity change, negative = inhibition stood at 20%.

`COc1ccccc1C(=O)Nc1ccc2c(c1)OC[C@H](C)N(C(C)=O)C[C@H](C)[C@H](OC)CN(C)C2=O`: the activity change, negative = inhibition was -17.7%.

For `CO[C@H]1CN(C)C(=O)c2cc(NC(C)=O)ccc2OC[C@@H](C)N(Cc2nccs2)C[C@H]1C`, the activity change, negative = inhibition turned out to be 20%.

Take `CCCC(=O)Nc1ccc2c(c1)C(=O)N(C)C[C@@H](OC)[C@@H](C)CN(Cc1nccs1)[C@@H](C)CO2`: the activity change, negative = inhibition worked out at 33.3%.

With `CO[C@@H]1CN(C)C(=O)c2ccc(NC(C)=O)cc2OC[C@@H](C)N(Cc2cncnc2)C[C@@H]1C`, the activity change, negative = inhibition came to 15.1%.

As for `COc1ccccc1S(=O)(=O)Nc1ccc2c(c1)C(=O)N(C)C[C@@H](OC)[C@@H](C)CN[C@@H](C)CO2`, the activity change, negative = inhibition was -2.95%.

Consider `CO[C@@H]1CN(C)C(=O)c2cc(NS(=O)(=O)c3ccc(C)cc3)ccc2OC[C@H](C)N(C(=O)NC(C)C)C[C@@H]1C`, for which the activity change, negative = inhibition was -8.46%.

Take `CCOC(=O)CN1CCCc2nc(C)c(C)cc21`: the activity change, negative = inhibition is -11.4%.

As for `Cc1ccc(Cn2nnnc2CN2CCC(c3nc4ccc(Cl)cc4[nH]3)CC2)cc1`, the activity change, negative = inhibition is 44.3%.

For the molecule `CC(=O)c1ccc([C@H]2C[C@@]34CN(C(=O)OC(C)(C)C)S(=O)(=O)[C@H]3C[C@H]2O4)cc1`, the activity change, negative = inhibition was -3.29%.

With `COc1ccc(C)cc1NC(=O)CCNS(=O)(=O)c1ccc2c(c1)CC(C)N2C(C)=O` (stereo not drawn), the activity change, negative = inhibition is -17.8%.

In the case of `CNC[C@@H]1Oc2ccc(NS(C)(=O)=O)cc2CC(=O)N([C@H](C)CO)C[C@H]1C`, the activity change, negative = inhibition amounted to 18.9%.

For the molecule `O=C(Nc1ccc(Cl)cn1)C1CCCN1S(=O)(=O)c1cccc2ccccc12` (stereo not drawn), the activity change, negative = inhibition is -67.5%.
